# In PubChem BioAssay AID651871 (Sanford-Burnham Center for Chemical Genomics, 2012):
# System: HL-1
# Test: cardiomyocyte survival under oxidative or metabolic stress – cell-based, panel, H9c2 and HL-1, ATP luminescence, set 2, SAR follow-up (AID 651871);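 also: cells exposed to stressor for 2 h before ATP readout; reference of the scale not given here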
# Conditions: H9c2/HL-1 cardiomyocytes, 2-deoxyglucose stress, with 2-deoxyglucose, run 3, at 19.8 µM (top of the series)
structure (smiles),measurement,value
COc1ccc2c(c1OC)C(=O)N1c3ccccc3C(=O)N(Cc3cccc(Cl)c3Cl)C21 (stereo unspecified),activity (protection/inhibition),22.5%
